Among the data in the supplement of paper PMC7156485 are cell number and H1.0 immunofluorescence intensity values, retold here.

± gives the standard deviation of the averaged measurements.

What all share (conditions): concentration: 10 µM; 24 h
Assay [1] concerns HCC1569. Put plainly: cell number relative to DMSO (% of DMSO); higher = more cells (less growth inhibition / toxicity). In a few lines: (§1)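 Compounds were applied at 10 µM for 24 h at 37 °C, in triplicate, to HCC1569 and TDF cells. The cells were then fixed and stained for H1.0, and nuclei were counterstained with DAPI. Nuclear H1.0 intensity or cell number is reported relative to the plate control as a percent, taking the median of replicates. Smoothing for positional effects was applied to HCC1569 values only.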

Assay [2] concerns TDF. The description is as above. The gist of the method:
as §1

In assay [3] the test system is TDF. The experiment in a line: H1.0 immunofluorescence intensity relative to DMSO (% of DMSO); higher = stronger H1.0 induction, active = 120 or more. The gist of the method:
as §1

For assay [4], the system named is HCC1569. Put plainly: H1.0 immunofluorescence intensity relative to DMSO (% of DMSO); higher = stronger H1.0 induction, active = 140 or more. The gist of the method:
as §1
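Wherever H1.0 immunofluorescence intensity relative to DMSO is given: TDF is a line of transformed human dermal fibroblasts of mesenchymal origin.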
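Wherever cell number relative to DMSO is given: TDF denotes transformed human dermal fibroblasts of mesenchymal origin.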

Regarding `Cc1ccc(NC(=O)c2ccc(CN3CCN(C)CC3)cc2)cc1Nc1nccc(-c2cccnc2)n1` [Imatinib], the cell number in assay [1] and in assay [2] was 101 in each case. Further, the values for the H1.0 immunofluorescence intensity in assay [3] and in assay [4] were 107 (inactive) and 103 (inactive), respectively.
`COC(=O)N=NC=C1C=[N+]([O-])c2ccccc2N1O` [Carbadox]: the cell number in assay [1] amounted to 104; in assay [2] it was 101. Besides, the H1.0 immunofluorescence intensity in assay [3] was 95.8 (inactive); in assay [4], 92.8 (inactive).
For `Cc1ccc(C(=CCN2CCCC2)c2ccccn2)cc1.Cl` [Trans-triprolidine.HCl], the cell number was 100 in assay [1] and 95.5 in assay [2]. For the same molecule, the H1.0 immunofluorescence intensity in assay [3] was 99 (inactive); in assay [4], 110 (inactive).
As to `COc1cc2nc(N3CCN(C(=O)C4=CC5C=CC4CC5)CC3)nc(N)c2cc1OC` (configuration not stated) [Prazobind], the cell number in assay [1] was determined as 101; in assay [2], 102. In addition, the results for the H1.0 immunofluorescence intensity in assay [3] and in assay [4] were 95.3 (inactive) and 93.2 (inactive), respectively.
`CCCCCCCCC1OC1CCCCCCCC(=O)O` (configuration not stated) [Epoxy-oleic acid]: the cell number amounted to 97.7 in assay [1] and 99.9 in assay [2]. Further, the H1.0 immunofluorescence intensity in assay [3] was 96.8 (inactive); in assay [4] it was 99.1 (inactive).
Consider `CCN1C(=O)C=CC1=O` [N-Ethylmaleimide], for which the cell number is 102 ± 5.4 in assay [1] and 97.2 ± 4.9 in assay [2]. Besides, the values for the H1.0 immunofluorescence intensity in assay [3] and in assay [4] were 96.6 (inactive) and 91.7 (inactive), respectively.
For `Cl.Cl.N=C(N)c1ccc(N)cc1` [4-Aminobenzamidine dihydrochloride], the cell number in assay [1] was 99.9; in assay [2], 102. For the same molecule, the H1.0 immunofluorescence intensity in assay [3] was 92.2 (inactive); in assay [4] it was 94.1 (inactive).
In the same order, the values of `COc1ccc(C2CC(=O)c3c(O)cc(OC4OC(CO)C(O)C(O)C4OC4OC(C)C(O)C(O)C4O)cc3O2)cc1O` (configuration not stated) [Neohesperidin] are 99.8, 104, 107 (inactive) and 96.3 (inactive).
For the molecule `C#CCn1c(=O)c2c(ncn2C)n(C)c1=O` [3,7-Dimethyl-I-propargylxanthine], the cell number in assay [1] was found to be 99.5; in assay [2] it was 97.1. In addition, the values for the H1.0 immunofluorescence intensity in assay [3] and in assay [4] were 91.6 (inactive) and 93.4 (inactive), respectively.
The like results for `CC(C)C[C@H](NC(=O)C(O)[C@H](N)Cc1ccc([N+](=O)[O-])cc1)C(=O)O.Cl` (some centres not stated) were, in that order, 104, 104, 95.3 (inactive) and 93.9 (inactive).
The like results for `CCCCN1CCC(COC(=O)c2cc(Cl)c(N)c3c2OCCO3)CC1.Cl` were, in that order, 102, 108, 97.7 (inactive) and 104 (inactive).
In the same order, the values of `O=c1cc(N2CCOCC2)nc2c3ccccc3ccn12` are 95.2, 91.4, 94.7 (inactive) and 111 (inactive).
Turning to `COC(=O)C1=C(C)NC(C)=C(C(=O)OCCN(C)Cc2ccccc2)C1c1cccc([N+](=O)[O-])c1.Cl` (configuration not stated) [Nicardipine hydrochloride], the results for the cell number in assay [1] and in assay [2] were 96.7 and 103, respectively. Moreover, the H1.0 immunofluorescence intensity in assay [3] is 99.2 (inactive); in assay [4], 100 (inactive).
As to `COc1ccc(C=Cc2cc(OC)cc(=O)o2)cc1` [Yangonin], the cell number was found to be 98.9 in assay [1] and 80.2 in assay [2]. In addition, the H1.0 immunofluorescence intensity in assay [3] is 104 (inactive); in assay [4] it was 100 (inactive).
In the same order, the values of `COC(=O)C1C(O)CCC2CN3CCc4c([nH]c5ccccc45)C3CC21.Cl` (configuration not stated) [Yohimbine hydrochloride] are 99.8, 113, 93.8 (inactive) and 107 (inactive).
In the same order, the values of `Cc1ccc(-c2n[nH]c3c2C(c2cccc(O)c2)N(c2ccc(C(=O)O)cc2)C3=O)cc1` (configuration not stated) are 103, 92.6, 95 (inactive) and 116 (inactive).
The like results for `CS(=O)(=O)N1CCN(Cc2cc3nc(-c4cccc5[nH]ncc45)nc(N4CCOCC4)c3s2)CC1` were, in that order, 57.3, 77.8, 85.3 (inactive) and 137 (inactive).
For the molecule `CC(=O)NC(Cc1c[nH]c2ccccc12)C(=O)OCc1cc(C(F)(F)F)cc(C(F)(F)F)c1` (configuration not stated), the results for the cell number in assay [1] and in assay [2] were 102 and 103, respectively. Moreover, the figures for the H1.0 immunofluorescence intensity in assay [3] and in assay [4] were 93.2 (inactive) and 90.8 (inactive), respectively.
In the same order, the values of `Cc1ccc(Cl)c(Nc2ccccc2C(=O)[O-])c1Cl.[Na+]` [Meclofenamic acid sodium] are 106, 106, 90.8 (inactive) and 101 (inactive).
In the same order, the values of `Cl.NO` [Hydroxylamine hydrochloride] are 96.2, 95.5, 97.8 (inactive) and 89.7 (inactive).
For the molecule `COc1cc2c(cc1OC)-c1cc3ccc(OC)c(OC)c3c[n+]1CC2.[Cl-]` [Palmatine chloride], the values for the cell number in assay [1] and in assay [2] were 100 and 108, respectively. Also, the results for the H1.0 immunofluorescence intensity in assay [3] and in assay [4] were 96.1 (inactive) and 88.6 (inactive), respectively.
On to `COc1cc2c(c(OC)c1OC)-c1c(cc(OC)c(OC)c1OC)C[C@](C)(O)[C@@H](C)C2`, for which the figures for the cell number in assay [1] and in assay [2] were 100 and 108, respectively. Further, the H1.0 immunofluorescence intensity in assay [3] is 101 (inactive); in assay [4] it was 100 (inactive).
In the case of `Brc1c(Br)c(Br)c2n[nH]nc2c1Br` [TBB - 4,5,6,7-Tetrabromobenzotriazole], the results for the cell number in assay [1] and in assay [2] were 104 and 96.4, respectively. Moreover, the H1.0 immunofluorescence intensity was 99.2 (inactive) in assay [3] and 104 (inactive) in assay [4].
